Experimental data from PubChem BioAssay AID488969 (Vanderbilt High Throughput Screening Facility, 2010).
In all, about 110,000 compounds were measured (“z-score”: median about -0.1, highest 2% from about 2 on). Shown is part of a subset that was picked to be rich in the highest values. Activity calls are given as the source filed them.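 Rule for the calls: active = z-score in the third read window above 3 or below -3; inactive = the rest.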

molecular target: Metabotropic glutamate receptor 8 (Rattus norvegicus) (UniProt P70579); experiment: rat mGluR8 modulators via GIRK flux, primary screen, cell-based, thallium flux, HTS (AID 488969); conditions: HEK293 rat mGluR8, GIRK (G protein-gated inwardly rectifying potassium channel) thallium flux, FluoZin2; at 10 µM; stronger effect = higher value; submaximal glutamate (EC20) added with thallium
Sequence (P70579 whole entry, looked up): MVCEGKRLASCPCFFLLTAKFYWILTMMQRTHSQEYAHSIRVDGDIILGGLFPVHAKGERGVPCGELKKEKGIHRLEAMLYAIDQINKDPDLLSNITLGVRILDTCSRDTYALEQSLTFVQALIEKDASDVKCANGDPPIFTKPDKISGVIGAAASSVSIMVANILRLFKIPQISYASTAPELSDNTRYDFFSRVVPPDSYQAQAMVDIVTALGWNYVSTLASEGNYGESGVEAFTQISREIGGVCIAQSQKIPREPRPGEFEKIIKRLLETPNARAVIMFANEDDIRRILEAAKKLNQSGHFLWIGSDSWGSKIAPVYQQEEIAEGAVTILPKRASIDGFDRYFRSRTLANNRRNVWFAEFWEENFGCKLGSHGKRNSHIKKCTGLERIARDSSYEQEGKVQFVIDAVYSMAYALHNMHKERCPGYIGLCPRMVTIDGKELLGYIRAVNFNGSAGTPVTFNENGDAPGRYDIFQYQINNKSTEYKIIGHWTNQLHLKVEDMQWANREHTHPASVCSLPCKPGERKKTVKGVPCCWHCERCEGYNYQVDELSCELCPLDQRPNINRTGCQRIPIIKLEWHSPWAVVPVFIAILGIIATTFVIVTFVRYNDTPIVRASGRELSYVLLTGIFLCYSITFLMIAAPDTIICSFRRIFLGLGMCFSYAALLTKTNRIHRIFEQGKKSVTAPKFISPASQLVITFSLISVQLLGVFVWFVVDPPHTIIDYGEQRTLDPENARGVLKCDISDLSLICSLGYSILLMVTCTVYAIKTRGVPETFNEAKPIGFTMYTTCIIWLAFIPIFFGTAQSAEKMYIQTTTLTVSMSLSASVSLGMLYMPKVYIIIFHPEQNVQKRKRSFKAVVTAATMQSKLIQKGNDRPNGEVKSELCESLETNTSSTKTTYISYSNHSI

Structure (SMILES) | z-score
CCc1cccc(Nc2c([N+](=O)[O-])cc(C(=O)N3CC(=O)Nc4ccccc43)cc2[N+](=O)[O-])c1 | -1.1
COC(=O)c1ccccc1NC(=S)NC(=O)c1ccc(C)cc1 | 2.94
COc1cc2c(cc1NC(=O)CSc1ccccc1)oc1ccccc12 | -0.258
COc1cc(OC)cc(C(=O)NC(=S)NNC(=O)Cc2cccs2)c1 | 2.21
Cc1ccc(NC(=O)COC(=O)c2sccc2C)cc1S(=O)(=O)N1CCOCC1 | 1.38
O=C1CCC(/C=C/c2ccccc2)=NN1Cc1ccccc1Cl | -0.293
CCOC(=O)c1[nH]c(C)c(C(=O)N(C)Cc2ccccc2)c1C | 0.89
C=CCc1ccccc1OCC(O)CN(CC)CC (stereo unspecified) | 0.0462
Cc1ccc2c(Cl)cc(Cl)c(OCC(=O)Nc3cc(C)on3)c2n1 | 0.0628
Clc1cccc(CSc2nc3ccncc3[nH]2)c1 | 9.69 (active)
CC(C)CCn1cnc2c(NCc3ccccc3)ncnc21 | 2.07
O=C(c1ccccc1NS(=O)(=O)c1cccs1)N1CCCC1 | 0.676
O=C(NS(=O)(=O)c1ccccc1)c1ccccc1O | 0.0922
CC(/C=N\NC(=O)c1cccnc1)c1ccccc1 (stereo unspecified) | -0.201
COc1cc(Cn2ccnc2)c(OC)cc1Cn1ccnc1 | -0.198
Cc1ccc(/C=C(\C#N)C(=O)Nc2c(C)cccc2C)s1 | -0.0444
Cc1ccc(C(=O)N/N=c2\sc3ccccc3n2C)cc1 | 0.37
O=C(CN(Cc1ccccc1)C(=O)CSc1nnc(COc2ccccc2)o1)NC1CCCC1 | 0.0593
Cn1cccc1CNC1CCCCC1 | 0.335
COC(=O)Nc1nc(C)c(C(=O)N(C)C)s1 | 4.58 (active)
Cc1nnc(SCC(=O)N2c3ccccc3C(C)(c3ccccc3)CC2(C)C)s1 (stereo unspecified) | 0.611
O=C(CN1CCc2ccccc21)NC(=O)NCc1ccco1 | 0.562
O=[N+]([O-])c1ccc(/C=N/NC(=S)Nc2ccccc2C(F)(F)F)o1 | 1.06
Cc1ccsc1C1Nc2ccccc2C(=O)N1O (stereo unspecified) | -0.218
CC(C)CC(=O)Nc1nnn(C)n1 | 0.332
COC(=O)C1=C(C)NC(C)=C(C(=O)OC)C1C(=O)OCC(=O)N1c2ccccc2CC1C (stereo unspecified) | 0.131

Structure (SMILES) | z-score
O=C(CCCc1nc(-c2ccccc2)no1)N1CCOCC1 | 0.382
O=C(CSc1ccccn1)N1CCN(c2ccccc2)CC1 | 0.0291
CCCCNC(=O)CCCCCNS(=O)(=O)c1ccc(OC)cc1 | 1.14
O=C(c1ccco1)N1CCN(c2ccc(Cl)c(Cl)c2)CC1 | -0.938
CSc1nnc(-c2cc3c(s2)-c2ccccc2CC3)o1 | 0.0264
CN(C)C(=O)C(=O)c1cccn1-c1ccccc1C#N | 0.429
CC12CCC(C(=O)N(Cc3ccccc3)Cc3ccccc3)(OC1=O)C2(C)C (stereo unspecified) | -0.0292
CC12CC3CC(C)(C1)CC(CN1CCOCC1)(C3)C2 | -0.06
Cc1ccc(NC(=O)CCNC(=O)c2ccccc2Cl)cc1S(=O)(=O)N(C)C | -0.00648
COc1cccc(-c2nnc(-c3ccc(C(F)(F)F)cc3)o2)c1 | -0.245
C/C(=N\NC(=S)NCc1ccccc1)c1ccc(Cl)cc1 | 0.101
CCc1ccc(S(=O)(=O)N2CC(=O)Nc3ccccc32)cc1 | -0.195
Cc1cc([N+](=O)[O-])ccc1NC(=S)NC(=O)Cc1ccccc1 | 6.82 (active)
CCNC(=S)NNC(=O)c1csc2c1CCC(C)C2 (stereo unspecified) | 0.0328
Cc1cccc(C(=O)N2c3ccccc3C(=O)OC2c2ccc3c(c2)OCO3)c1 (stereo unspecified) | -0.842
CC(C)(C)c1ccc(C(=O)NC(=S)Nc2nc3c(s2)CCCC3)cc1 | 1.95
Cc1ccc(NC(=O)c2cc(-c3ccccc3)nn2-c2ccccc2)c(Br)c1 | 0.496
Cc1ccc(S(=O)(=O)NCCCCCC(N)=O)cc1 | 0.00872
O=C(Nc1ccc2oc(-c3ccncc3)nc2c1)c1cccs1 | -1.18
O=C(O)C1C2C=CC(C2)C1C(=O)NC1CCN(Cc2ccccc2)CC1 (stereo unspecified) | 0.581
CN(C)/C=N/C(=S)Nc1ccccc1F | 0.0261
N#Cc1ccc(OCC(=O)N/N=C2\CCc3ccccc32)cc1 | -0.239
COc1ccc(-c2nc(Cn3c(SCc4ccc(F)cc4)nc4ccncc43)c(C)o2)cc1OC | 0.565
COC(=O)c1ccc(NC(=O)CCn2c(=O)oc3ccccc32)cc1 | 2.57
c1ccc(CSc2nnnn2-c2ccccc2)cc1 | -0.542
O=c1c2cc(Br)ccc2nc(-c2cccc(C(F)(F)F)c2)n1O | 10.5 (active)

Structure (SMILES) | z-score
Clc1cccc(Cl)c1CO/N=C/c1c(-c2ccccc2)nc2n1CCS2 | -0.177
Cc1cc(N2C(=O)CC(Cc3ccccc3)C2=O)no1 (stereo unspecified) | -0.0586
CC1=NN(C(N)=S)C(=O)C1N=Nc1ccc(C)cc1C (stereo unspecified) | 13.2 (active)
Cc1cc(C)c2c(c1)-c1c(ssc1=S)C(C)(C)N2C(=O)CN1C(=O)c2ccccc2C1=O | 0.383
Cc1ccc2cccc(NC(=S)NC(=O)c3ccn(C)n3)c2n1 | 6.02 (active)
S=c1[nH]nc(-c2ccco2)n1/N=C/c1ccc(Cl)cc1 | -0.0483
O=C(NCc1ccc(Cl)cc1)C(=O)NCC1OCCN1C(=O)c1cccs1 (stereo unspecified) | -0.152
CC(C)(C)n1nc2c(c1NC(=O)c1ccco1)CS(=O)C2 (stereo unspecified) | 0.0777
S=C1Nc2ccccc2Sc2ccc(Cl)cc21 | 4.1 (active)
COc1ccc(N2CCN(C(=O)CN(c3ccccc3)S(=O)(=O)c3ccc(OC)cc3)CC2)cc1 | -0.0102
CC1(C)CC2CC(C)(CN2C(=O)NC(=O)c2ccccc2)C1 (stereo unspecified) | -0.259
CNc1nc(SCc2ccccc2)nc(N2CCOCC2)n1 | -0.587
COc1cc(/C=N/NC(=S)NCc2ccco2)cc(OC)c1OC | -0.66
Cc1nc(SCC(=O)Nc2cc(C)on2)c2c3c(sc2n1)CCCC3 | 2.03
c1cn(C23CC4CC(CC(C4)C2)C3)cn1 | 4.17 (active)
CC(C)Oc1cccc(C(=O)NC(=S)Nc2ccc3c4c(cccc24)CC3)c1 | 1.24
CC(C)CC(=O)N1CCN(S(=O)(=O)c2ccc3ccccc3c2)CC1 | -1.99
Cc1ccccc1OCC(=O)NC(=S)Nc1ccc2c3c(cccc13)CC2 | 0.22
CCCCNC(=S)NNC(=O)c1ccco1 | -0.0425
CCOC(=O)CSC1=C(C#N)C(=O)NC(c2ccc(OC)cc2)S1 (stereo unspecified) | 0.083
CC1CCC(NC(=O)Nc2cccs2)CC1 (stereo unspecified) | 0.643
Cc1ccc(S(=O)(=O)N2CCOCC2)cc1C(=O)Nc1ccc2c(c1)CCC2 | -0.205
CCOc1nc(-c2ccc(C)cc2)ccc1-c1noc(COC)n1 | -0.156
Cc1cc(Cl)ccc1NC(=S)NCc1ccc(Cl)cc1 | 0.0662
